Experimental data reported in PubChem BioAssay AID1159580 (chemical genetic matrix, 2015).
The whole screen tested about 5,500 compounds, of which about 2,000 (36%) were called active. Another 18% or so got no clear call; they are omitted. Rule as the data show it: active = normalized growth mostly below about 0.91 (no sharp cut-off); inconclusive = no clear call, values can overlap the other calls; inactive = mostly above about 0.92. The list shows a part of the results.

Test: chemical genetic growth profiling, strain panel (AID 1159580);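 also: tested at 20 µM; growth read once vehicle control cultures reached saturation at 30 °C; 1 = growth at the plate median or of vehicle wells; lower values mean less growth of the strain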
Conditions: S. cerevisiae deletion strains, growth OD

Measured: normalized growth

CC(=O)Oc1ccc(O)cc1
inactive: locus YAL013W, strain DEP1, active compounds read low 0.942 | locus YAL021C, strain ccr4, active compounds read low 1.03 | locus YAL026C, strain drs2, active compounds read low 0.953 | locus YAL030W, strain snc1, active compounds read low 0.994 | locus YBL061C, strain skt5, active compounds read low 0.977 | locus YBR009C, strain hhf1, active compounds read low 0.963 | locus YBR023C, strain chs3, active compounds read low 0.982 | locus YBR171W, strain sec66, active compounds read low 0.974 | locus YBR229C, strain ROT2, active compounds read low 1.02 | locus YBR231C, strain swc5, active compounds read low 0.971 | locus YBR279W, strain paf1, active compounds read low 0.986 | locus YCL011C, strain gbp2, active compounds read low 0.989 | locus YCL016C, strain dcc1, active compounds read low 0.999 | locus YCL029C, strain bik1, active compounds read low 1.03 | locus YCL061C, strain MRC1, active compounds read low 0.993 | locus YCL069W, strain vba3, active compounds read low 0.987 | locus YCR088W, strain abp1, active compounds read low 0.995 | locus YDL005C, strain med2, active compounds read low 0.978 | locus YDL035C, strain GPR1, active compounds read low 0.922 | locus YDL040C, strain nat1, active compounds read low 0.994 | locus YDL074C, strain BRE1, active compounds read low 1 | locus YDL101C, strain DUN1, active compounds read low 1 | locus YDL134C, strain PPH21, active compounds read low 0.89 | locus YDL185W, strain tfp1, active compounds read low 1.03 | locus YDL192W, strain arf1, active compounds read low 1.02 | locus YDR001C, strain nth1, active compounds read low 0.987 | locus YDR069C, strain doa4, active compounds read low 1.02 | locus YDR101C, strain arx1, active compounds read low 1.02 | locus YDR137W, strain rgp1, active compounds read low 0.936 | locus YDR150W, strain NUM1, active compounds read low 0.999 | locus YDR159W, strain sac3, active compounds read low 0.967 | locus YDR162C, strain NBP2, active compounds read low 0.916 | locus YDR195W, strain ref2 0.997 | locus YDR297W, strain sur2, active compounds read low 0.987 | locus YDR318W, strain mcm21, active compounds read low 1 | locus YDR334W, strain swr1, active compounds read low 0.986 | locus YDR335W, strain msn5, active compounds read low 0.995 | locus YDR388W, active compounds read low 1.02 | locus YDR392W, strain spt3, active compounds read low 0.844 | locus YDR502C, strain sam2, active compounds read low 1.02 | locus YEL003W, strain gim4, active compounds read low 0.986 | locus YEL037C, strain rad23, active compounds read low 0.987 | locus YEL061C, strain CIN8 (second series), active compounds read low 0.98 | locus YEL061C, strain CIN8, active compounds read low 1 | locus YER015W, strain faa2, active compounds read low 0.992 | locus YER016W, strain bim1, active compounds read low 1.01 | locus YER110C, active compounds read low 1.04 | locus YER111C, strain swi4, active compounds read low 0.969 | locus YER155C, strain BEM2 (second series), active compounds read low 0.959 | locus YER155C, strain BEM2, active compounds read low 1.01 | locus YER167W, strain BCK2, active compounds read low 0.976 | locus YFR010W, strain ubp6, active compounds read low 0.969 | locus YGL078C, strain dbp3, active compounds read low 1.02 | locus YGL086W, strain mad1, active compounds read low 0.984 | locus YGL167C, strain pmr1, active compounds read low 0.988 | locus YGL173C, strain kem1, active compounds read low 0.975 | locus YGL227W, strain vid30, active compounds read low 0.983 | locus YGL240W, strain doc1, active compounds read low 0.926 | locus YGL248W, strain PDE1, active compounds read low 0.923 | locus YGL253W, strain hxk2, active compounds read low 0.973 | locus YGR135W, strain pre9, active compounds read low 0.99 | locus YGR252W, strain gcn5, active compounds read low 0.87 | locus YHR013C, strain ard1, active compounds read low 0.975 | locus YHR027C, strain rpn1, active compounds read low 0.987 | locus YHR030C, strain SLT2, active compounds read low 0.994 | locus YHR079C, strain IRE1 (second series), active compounds read low 1.02 | locus YHR094C, strain hxt1, active compounds read low 1.02 | locus YHR129C, strain ARP1, active compounds read low 0.994 | locus YHR142W, strain chs7, active compounds read low 0.996 | locus YHR200W, strain rpn10, active compounds read low 1.03 | locus YIL073C, strain SPO22, active compounds read low 0.89 | locus YIL125W, strain kgd1, active compounds read low 1.02 | locus YIR030C, strain dcg1, active compounds read low 1.04 | locus YJL092W, strain hpr5, active compounds read low 0.983 | locus YJL095W, strain BCK1 (second series), active compounds read low 0.996 | locus YJL095W, strain BCK1, active compounds read low 0.976 | locus YJL115W, strain asf1, active compounds read low 0.988 | locus YJL129C, strain trk1, active compounds read low 1.01 | locus YJL134W, strain LCB3, active compounds read low 1.03 | locus YJL154C, strain vps35, active compounds read low 0.985 | locus YJL164C, strain tpk1, active compounds read low 0.975 | locus YJL166W, strain qcr8, active compounds read low 0.978 | locus YJL168C, strain set2, active compounds read low 1.02 | locus YJL187C, strain SWE1 (second series), active compounds read low 0.997
active: locus YBR021W, strain FUR4, active compounds read low 0.796 | locus YGR229C, strain SMI1, active compounds read low 0.572 | locus YIL066C, strain RNR3, active compounds read low 0.852
